From PubChem BioAssay
In the library only some 19% were active in any assay of this set; here they are far more common.
Pf growth 48h = P. falciparum growth inhibition at 48 hours (one generation) | P. falciparum luciferase growth in erythrocytes, 48 h | Potency, µM (series often up to 28.7 µM), for the others: at the top dose activity change, negative = inhibition, actives largely listed as inhibitors | 310,000 compounds, 5.9% hits | AID 504832; also: potency is read from the fitted curve at half-maximal effect; % is scaled to controls: 0 for no effect and ±100 for the full control effect
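Compounds are pin-transferred into medium, infected erythrocytes (2% hematocrit, 0.1% parasitemia final) are added, and plates sit one parasite generation at 37 C in 5% CO2. Detection reagent is then added and luminescence measured.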
Shiga toxin inh = inhibitors of Shiga toxin in Vero cells | inhibition, % at 38.7 µM | Vero cells, Shiga toxin protein synthesis inhibition reporter | 290,000 compounds, 9.2% hits | AID 2315; in the data active = inhibition mostly above about 28%, no sharp cut-off; inactive = mostly below about 43%; also: 0% is about no effect
AMA1 RON2 block = disrupts binding of P. falciparum AMA1 to RON2; AID 720542; Potency, µM (series often up to 58.2 µM), without a hit: at the highest dose activity change, negative = inhibition, actives largely listed as inhibitors; 360,000 compounds, 0.2% hits; AlphaScreen AMA1-biotinylated RON2 peptide binding;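 also: potency is read from the fitted curve at half-maximal effect; 0% = vehicle wells and -100% = peptide control; nearly all actives have a fitted effect of over 45% in size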
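AMA1 (3D7) with his tag at 25 nM final met compounds first, then biotinylated RON2 peptide at 25 nM; detection used donor plus acceptor beads, 10 µg/mL apiece, read by AlphaScreen after 30 min at room temperature.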
SARS PLpro yeast = blocks SARS-CoV papain-like protease in a yeast assay. S. cerevisiae expressing SARS-CoV PLpro, growth rescue. Potency, µM (doses to about 32.9 µM), for inactives: at the top dose activity, positive = growth rescue, most hits filed as activators. 330,000 compounds, 0.19% hits. AID 485353; calls by dose curve; also: potency is read from the fitted curve at half-maximal effect; 0% is about no effect; nearly all actives have a fitted effect of over 55% in size
Cycloheximide cs = counter-screen for Shiga toxin inhibitors: cycloheximide protein synthesis inhibition | cell reporter, cycloheximide protein synthesis inhibition counterscreen | 300,000 compounds, 12% hits | max response, %; in the data active = max response mostly above about 13%, no sharp cut-off; inactive = mostly below about 14%; also: read at 38.3 µM for the half of the compounds with a filed dose; 0% is about no effect
Pf growth 96h = P. falciparum growth inhibition at 96 hours; P. falciparum luciferase reporter growth, 96 h; Potency, µM (highest dose often 28.7 µM), without a hit: at the top dose activity change, negative = inhibition, actives largely listed as inhibitors; 320,000 compounds, 6.9% hits; AID 504834; also: potency is read from the fitted curve at half-maximal effect; % is scaled to controls: 0 for no effect and ±100 for the full control effect
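Cell-based qHTS: luciferase-tagged P. falciparum in erythrocytes (2% hematocrit, 0.05% parasitemia final) incubated with compounds for 96 hours, 37 C, 5% CO2; luciferase detection reagent then added and luminescence measured.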
Active calls of the source: *; ? = inconclusive; · = no result given; + = active, no number; [ ] = remark or other dose. Unless noted, calls follow the shape of the dose curve; as a rule, active = well fitted curve in the direction sought with a large enough effect; inconclusive = small, poorly fitted or top-dose-only effect, or another doubt; inactive = no such curve, though single readings can be large; an effect the other way counts as inactive or inconclusive.

SMILES	Pf growth 48h	Shiga toxin inh	AMA1 RON2 block	SARS PLpro yeast	Cycloheximide cs	Pf growth 96h
O=C(CCCSc1ccc(Cl)cc1)Nc1ccccc1O	-13.4%	30.6	-5.3%	-69.1%	26.9*	12.8%
Cc1ccc(CSCc2ccc(C(=O)NCCCN3CCOCC3)o2)cc1	54.0%	9.3	-8.8%	5.8%	15.7*	-19.6%
CC(=O)c1cccc(NC(=O)c2sc3nc4n(c(=O)c3c2C)CCCCC4)c1	-1.4%	-3.9	2.5%	0.4%	15.9	29.4%
CCCCN1C(=O)C(=O)N(c2ccccc2)C1=S	-16.5%	+	1.1%	19.3%	66.6*	57.0%
Cc1ccc(-c2nnc(N3CCN(c4ccccn4)CC3)c3ccccc23)cc1	13.1µM*	-5.7	?	-3.0%	-2.1	-9.4%
COc1cccc(CC2(CO)CCCN(Cc3ccc(CN4CCCCC4)s3)C2)c1 (stereo not given)	?	-5.4	-19.6%	0.3%	-1.1	?
COc1cc(CCC(=O)Nc2cc(C)cc(C)c2)cc(OC)c1OC	?	-3.6	-2.0%	-1.1%	9.5	?
Cc1cc(NC(=O)CSc2nnc(-c3ccco3)o2)no1	-15.7%	-8.2	28.2µM*	·	-0.5	-0.9%
COCCSc1nnc(NC(=O)C2CCCO2)s1 (stereo not given)	32.8%	91.4*	6.4%	-0.1%	23.7*	·
Cc1ccc(OCCN2C(=O)c3ccccc3C2=O)c([N+](=O)[O-])c1	8.6%	106.5*	-16.0%	13.8%	63.5*	33.5%
N=c1ncn(Cc2ccccc2)c2nc(SCCOc3ccccc3)[nH]c12	-0.7%	1.0	-8.7%	19.4%	-1.8	-20.6%
Cc1ccn2cc(CCNC(=O)C3CC=CCC3C(=O)O)nc2c1 (stereo not given)	20.8%	76.8*	0.0%	0.7%	20.4*	18.0%
c1ccc(-n2ncc3c(NCc4ccccn4)ncnc32)cc1	54.3%	73.6*	9.2%	-7.5%	30.3*	·
FC(F)(F)COc1nc(N2CCOCC2)nc(N(c2ccccc2)c2ccccc2)n1	3.29µM*	-2.3	-9.1%	-22.1%	-0.4	24.1%
Cc1ccc(Cn2c(N/N=C/c3ccncc3)nc3c2c(=O)n(C)c(=O)n3C)cc1	10.4µM*	8.8	31.2%	0.4%	8.6	3.7µM*
Cc1ccc2c(c1)C(=O)C(=O)N2CCOc1ccccc1	4.6%	20.3	?	-3.0%	13.0	1.7%
Cn1cccc([N+](=O)[O-])c1=O	·	·	14.4%	·	·	·
CCn1c2ccccc2c2cc(CN3CCN(S(C)(=O)=O)CC3)ccc21	?	-9.2	-13.8%	-3.9%	-1.3	47.1%
O=C1NC(=O)C2(CCCCC2C2CCCCC2)N1 (stereo not given)	·	·	-0.4%	·	·	·
Cc1sc(/N=C/c2ccccc2O)c(C#N)c1C	34.4%	-5.0	·	-1.3%	-2.5	·
C=CCNc1nc(NC(C)(C)CO)nc(OCC)n1	3.9%	-1.9	?	5.2%	-0.5	7.38µM*
CCOC(CCNC(=O)c1cn(CC(C)C)c(=O)c2c1c1ccccc1n2C)OCC	-16.7%	12.7	18.1%	0.6%	-1.3	0.522µM*
C#CCOCCOCCOCCNc1nc(N2CCN(C(=O)CCCCCCCCCCNC(=O)[C@H]([C@@H](C)CC)n3cc(CCCCN=C(N)N)nn3)CC2)nc(N2CCN(C(=O)CCCCCCCCCCNC(=O)[C@H](CCCCN)n3cc(C[C@@H](C)CC)nn3)CC2)n1	9.28µM*	·	·	0.2%	·	5.22µM*
COc1ccc(C2CC(c3ccc(OC)c(OC)c3)=NN2S(C)(=O)=O)cc1 (stereo not given)	173.4%	88.2*	-11.4%	1.1%	63.1*	222.9%
CNC(=S)NCCCCc1cnc[nH]1	·	-6.9	·	·	-1.4	·
SMILES	Pf growth 48h	Shiga toxin inh	AMA1 RON2 block	SARS PLpro yeast	Cycloheximide cs	Pf growth 96h
CN(CC(=O)NCCc1ccccc1)S(=O)(=O)c1ccc(Br)s1	-8.4%	46.4*	-10.6%	0.6%	27.7*	1.3%
CCOC(=O)c1oc2ccccc2c1CN1CCCCC1	23.0%	16.7	8.8%	0.7%	7.1	?
Cc1ccc(NC(=O)CNC(=O)c2ccco2)cc1	96.9%	47.9*	-9.7%	2.3%	33.4*	-9.3%
O=C(O)CCCCCn1c(SCc2cc(=O)n3cc(Cl)ccc3n2)nc2ccsc2c1=O	?	16.1	0.7%[11.6 µM]	16.5%	-2.8	11.5%
CCCCN(C(=O)CSc1nnc(-c2ccco2)o1)c1c(N)n(Cc2ccccc2)c(=O)[nH]c1=O	?	-10.3	-5.2%	0.4%	-3.4	?
COc1ccc(CNC(=O)CSc2nnc3c(n2)[nH]c2ccc(OC)cc23)cc1	21.3%	19.5	23.9%	2.9%	-1.4	6.3%
